Most compounds without a hit are left out; they make up all but 2.3% or so of the library.
CHT allo act: human CHT allosteric activation; Q9GZV3; CHT-expressing cells, membrane potential dye, choline EC20; stronger effect = higher value; LV-AA mutant CHT in HEK293 cells; B-score at 10 µM; 310,000 tested, 0.49% active; AID 488977;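 active means initial fluorescence not abnormally high and integrated response B-score, plate-corrected, over 3 SD above library mean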
TMEM16A act: activates or potentiates the mouse TMEM16A chloride channel. HEK293 TMEM16A/YFP-H148Q/I152L, iodide quench fluorescence; stronger effect = lower value. B-score at 10 µM. Q8BHY3. 340,000 tested, 0.3% active. AID 623877;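 active means fluorescence-ratio B-score plate-corrected deviation score at least 3 library SD below zero, with starting fluorescence score within 5 deviations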;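 further: channel opened by trigger with iodide after compound preincubation; score built on the fluorescence ratio of max minus min over baseline; more negative score means more quench and so TMEM16A activation or potentiation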
Target sequence (Q8BHY3 whole entry, looked up): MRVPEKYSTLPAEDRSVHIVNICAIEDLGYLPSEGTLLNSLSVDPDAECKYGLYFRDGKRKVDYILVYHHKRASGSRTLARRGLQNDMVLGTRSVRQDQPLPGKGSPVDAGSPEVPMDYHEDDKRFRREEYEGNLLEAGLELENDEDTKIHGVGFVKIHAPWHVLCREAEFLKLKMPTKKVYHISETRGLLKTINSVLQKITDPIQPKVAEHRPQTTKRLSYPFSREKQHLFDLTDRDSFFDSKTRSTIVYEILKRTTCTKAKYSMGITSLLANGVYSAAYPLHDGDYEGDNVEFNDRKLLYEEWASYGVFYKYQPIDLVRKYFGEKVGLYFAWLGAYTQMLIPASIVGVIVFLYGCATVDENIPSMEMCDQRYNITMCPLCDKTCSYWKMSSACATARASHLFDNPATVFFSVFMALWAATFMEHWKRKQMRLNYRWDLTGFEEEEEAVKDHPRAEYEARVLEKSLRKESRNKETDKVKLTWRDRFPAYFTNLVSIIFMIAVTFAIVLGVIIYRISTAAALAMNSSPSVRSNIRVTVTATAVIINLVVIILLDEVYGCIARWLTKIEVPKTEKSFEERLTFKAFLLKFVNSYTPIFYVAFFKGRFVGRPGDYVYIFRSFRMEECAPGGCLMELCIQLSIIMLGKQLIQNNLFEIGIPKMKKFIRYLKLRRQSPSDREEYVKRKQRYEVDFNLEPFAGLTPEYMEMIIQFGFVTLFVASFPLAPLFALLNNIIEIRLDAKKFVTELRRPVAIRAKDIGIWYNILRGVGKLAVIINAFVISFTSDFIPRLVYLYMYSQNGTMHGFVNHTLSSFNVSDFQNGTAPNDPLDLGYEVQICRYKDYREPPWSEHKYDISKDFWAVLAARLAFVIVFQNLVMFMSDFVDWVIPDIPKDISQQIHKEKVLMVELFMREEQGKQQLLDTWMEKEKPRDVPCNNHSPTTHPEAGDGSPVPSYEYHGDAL
TMEM16A inh: inhibitors of mouse TMEM16A calcium-activated chloride channel | Q8BHY3 | HEK293 TMEM16A/YFP iodide influx fluorescence, ionomycin | normalized B-score (activity score, 25-100; higher = stronger inhibition) at 10 µM | 310,000 tested, 1.2% active | AID 588511;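 active means ratio plate-corrected score three or more library SD toward inhibition, starting fluorescence score within five deviations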;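 further: score derived from kinetic fluorescence span divided by baseline fluorescence per well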
CHT inh: inhibits the human high affinity choline transporter; Q9GZV3; CHT-expressing cells, membrane potential dye, choline response; stronger effect = lower value; B-score at 10 µM; 310,000 tested, 0.86% active; AID 488975;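 active means B-score over 3 SD under the library average, and starting fluorescence ratio not unusually high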;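 further: choline stimulus applied at its EC90 after an EC20 pre-addition; B-score computed on integrated fluorescence ratio after choline addition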
CHT activ conf: confirmation of human choline transporter (CHT) activators | shares compounds with CHT allo act | CHT-expressing cells, membrane potential dye fluorescence (FDSS); % of choline EC20–EC90 response window; HEK293 expressing CHT LV-AA mutant; choline added at its EC20 | activation, % at 10 µM | 2,500 tested, 91% active;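 active means primary screen active, with duplicate mean activation above negative control mean plus 3 SD, cut at about 11% in these data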
HEK293 MP dye: activity in parental HEK293 cells lacking CHT | ratio readout change at 10 µM, hits read low | 2,500 tested, 62% active | shares compounds with CHT allo act | membrane potential dye fluorescence (FDSS); measured after EC20 choline addition;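 active means duplicate-averaged ratio beyond 3 SD from buffer wells, up or down, though filed actives are nearly all decreases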
The depositor's hits bear a star; i = inactive; . = not tested or not shown; ! = a repeat was not active.

SMILES | CHT allo act | TMEM16A act | TMEM16A inh | CHT inh | CHT activ conf | HEK293 MP dye
C[C@@]12C(=O)N(CC3CC3)CC(=O)N1[C@H](/C=C/c1ccccc1)[C@@H]1C(=O)N(c3ccccc3)C(=O)[C@@H]12 | i | i | i | i | . | .
Cc1cc(C)c2nc(-c3ccccn3)cc(C(=O)Nc3ccc(S(=O)(=O)Nc4onc(C)c4C)cc3)c2c1 | i | i | i | i | . | .
O=C(COc1cccc2cccnc12)N/N=C1\SCC(=O)N1Cc1ccco1 | 7.17* | i | i | i | 66.0* | -55.3*
O=C(COC(=O)CCC(=O)c1ccc(F)cc1)NC1CCCCC1 | . | i | . | . | . | .
COc1nnc(-c2ccc(N3CCOCC3)c(NC(=O)C3CCCCC3)c2)c2ccccc12 | i | i | i | i | 7.5 | i
CC(C)C(CCNCc1ccccn1)c1ccc(Cl)cc1 (stereo unspecified) | 6.66* | i | i | i | 16.7* | i
Cc1c(C(=O)Nc2nc3ccccc3[nH]2)oc2ccccc12 | i | i | i | i | . | .
CC(C)(C)n1nc2c(c1NC(=O)c1cc(Cl)ccc1[N+](=O)[O-])CS(=O)(=O)C2 | 7.17* | i | i | i | 39.3* | i
C=CCSc1nnc(N2C(=O)C(O)=C(C(=O)c3ccco3)C2c2ccccc2F)s1 (stereo unspecified) | i | i | i | i | . | .
CCOC(=O)C1CCCN(CC(=O)N(C)c2c(N)n(Cc3ccccc3)c(=O)[nH]c2=O)C1 (stereo unspecified) | . | i | . | . | . | .
CN=C1c2c(-c3ccccc3)c3cc(OC)ccc3n2CCN1C | 8.02* | i | i | i | 43.1* | -52.7*
CSCC[C@H](NC(=O)Nc1ccc(Oc2ccccc2)cc1)C(=O)O | i | i | i | i | . | .
Cc1c(C)n(-c2ccccc2)c2ncnc(NCCN(C)C)c12 | i | . | i | i | 46.2* | -41.7*
O=C(COC(=O)c1cc([N+](=O)[O-])ccc1N1CCOCC1)Nc1ccc(Cl)cn1 | 6.83* | i | i | i | 20.2* | i
CCOC(=O)C1=C(C)S/C(=C\N(C)C)C1=O | 11.1* | i | i | i | 61.2* | -54.3*
OCCNc1c2ccccc2nc2ccccc12 | 6.32* | i | i | i | 40.3* | -47.2*
Nc1nc(Nc2ccccc2)nc2ccccc12 | i | i | i | i | 36.5* | -65.8*
Cc1nnc2n(-c3ccccc3)c(=O)c3c4c(sc3n12)CCCC4 | 6.46* | i | i | i | 26.1* | -40.3*
Cc1cccc(NC(=S)NNC(=O)c2ccc(O)cc2O)c1C | i | i | i | i | . | .
CCN(CC)c1ccc(C=Nc2ccc(C)cc2)c(O)c1 | i | i | i | i | . | .
OCCCNc1ncnc2sc3c(c12)CCN(Cc1ccccc1)C3 | 6.24* | i | i | i | 48.7* | -52.6*
Cc1cc[n+]2c3c(cccc13)CCC2 | 10.9* | i | i | i | 88.6* | -85.4*
COc1ccc(-c2nc(CN3CCC(C(=O)NC4CCN(Cc5ccccc5)CC4)CC3)c(C)o2)cc1OC | 7.55* | i | i | i | 59.7* | -50.7*
CCCCn1c(N)c(N(CCOC)C(=O)c2ccc(S(=O)(=O)N3CCCCCC3)cc2)c(=O)[nH]c1=O | i | i | i | i | . | .
CCN1CCN(C(=S)Nc2ccc3nc(N4CCN(CC)CC4)cc(C)c3c2)CC1 | i | i | i | i | 27.2* | -37.4*
N#Cc1cc(N2CCCCC2)c([N+](=O)[O-])cc1C#N | i | i | i | i | . | .
CCOC(=O)Cn1c2c(c(=N)c3ccccc31)CCC2 | i | i | i | i | 65.2* | -51*
Cc1ccc2sc(N3CCN(C(=O)c4ccc([N+](=O)[O-])o4)CC3)nc2c1C | i | i | i | i | . | .
COC(=O)C1=NN(C(=O)c2ccc(Cl)cc2)C(O)(c2ccccc2)C1 (stereo unspecified) | i | i | i | i | . | .
CCN1CCc2c(sc(NC(=O)Cc3ccccc3)c2C(=O)OC)C1 | i | i | i | i | . | .
